Measured values reported in the supplement of paper PMC3334620.
In all, about 33,000 sequences were measured (“E-score (-0.5 to 0.5)”: median about -0.054, highest 2% from about 0.35 on). For the sample, the highest values were picked, then their nearest neighbours and some sequences at random.

Biological target: T1, Stb5 (UniProt P38699)
T1 sequence: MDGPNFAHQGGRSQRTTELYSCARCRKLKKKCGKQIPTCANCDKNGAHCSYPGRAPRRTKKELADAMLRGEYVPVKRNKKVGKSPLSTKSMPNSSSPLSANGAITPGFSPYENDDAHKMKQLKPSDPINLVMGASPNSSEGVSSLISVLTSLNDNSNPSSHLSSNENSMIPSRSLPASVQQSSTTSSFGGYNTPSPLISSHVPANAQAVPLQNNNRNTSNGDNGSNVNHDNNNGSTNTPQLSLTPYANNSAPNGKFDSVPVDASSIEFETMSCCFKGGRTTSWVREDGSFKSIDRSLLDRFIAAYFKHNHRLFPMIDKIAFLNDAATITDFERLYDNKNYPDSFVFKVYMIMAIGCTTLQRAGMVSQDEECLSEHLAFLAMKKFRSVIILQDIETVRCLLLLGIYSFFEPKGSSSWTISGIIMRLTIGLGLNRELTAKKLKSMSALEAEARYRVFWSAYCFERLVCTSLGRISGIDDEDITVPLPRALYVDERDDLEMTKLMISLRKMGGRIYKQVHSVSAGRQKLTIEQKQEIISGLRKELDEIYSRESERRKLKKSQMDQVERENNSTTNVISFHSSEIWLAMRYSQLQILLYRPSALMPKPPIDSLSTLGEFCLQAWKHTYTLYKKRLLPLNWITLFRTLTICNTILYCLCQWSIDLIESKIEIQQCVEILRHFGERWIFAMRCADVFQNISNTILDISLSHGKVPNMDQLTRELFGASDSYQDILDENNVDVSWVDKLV
Test: PBM E-score (8-mer binding enrichment) (E-score (-0.5 to 0.5)); higher = stronger / more preferred TF binding
Conditions: protein concentration: 200 nM; construct: GST-full length
Experimental: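 Universal 'all 10-mer' protein binding microarrays (Agilent AMADID 015681) probed with GST-tagged S. cerevisiae TFs (full-length or DBD) made by in vitro transcription/translation (PURExpress), about 100-200 nM. Bound TF was detected with fluorescent anti-GST. Each ungapped 8-mer (which stands for itself and its reverse complement) is scored by the PBM enrichment score (E-score), a modified Wilcoxon-Mann-Whitney statistic from -0.5 to +0.5, computed with the Universal PBM Analysis Suite. Scale: above 0.35 generally sequence-specific binding.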

Sequence	PBM E-score
CGGCACCG	0.342
CCGATAGA	0.249
ATGTGGTA	-0.222
TCACTCGA	-0.204
AGCGGGGC	0.356
AGATTTTA	0.0159
CGGTTGTA	0.309
CCGCATTA	0.243
AATGACCG	0.365
AACGTCCA	-0.0958
CACCGGCG	0.417
GGCATTCA	0.0519
GATACCGC	0.35
ACCGGTGC	0.377
ATGTGCTC	-0.151
CACTCTCA	-0.237
ACCCGGTC	0.204
AGTCTGGA	0.00288
CCACCGAG	0.0738
ACCGACCA	0.332
ACCTGGAG	-0.133
AGGGCCGC	0.36
CAATTTTA	-0.00732
GTTTCTTA	0.00445
CCCCCGCC	0.313

Sequence	PBM E-score
CGCGGTGA	0.359
GATAACGA	-0.102
AACACCGT	0.472
AGCATGGC	-0.178
AGACACCG	0.436
ACCGCTGC	0.364
CGCCGGCC	0.391
CAAAAGAG	-0.072
ACGGGAAC	0.205
GGGGGACA	-0.187
GCGGTGGA	0.177
GACCGTTA	0.278
GCCATTAA	-0.0877
GATCGGAC	0.415
AATCACTA	-0.155
CTGGTGCC	0.0505
CACAGCTA	-0.125
AACGCCGT	0.437
ACAGTAAT	-0.154
ATACACCC	0.254
ATGCCCGG	0.318
ACCCACGT	-0.257
CCCGCACG	0.325
GGCGGGAA	0.287
ATGCGACC	0.0704

Sequence	PBM E-score
CGGCATGC	0.273
ACCGATAG	0.167
GCCGCCCC	0.388
ACAGACCC	-0.00703
CGTGCCGA	0.212
AGGTGCGA	0.0754
ACTTGCAA	-0.00221
ACCCCGCT	0.437
AAGTCTGC	-0.211
AACCGCTA	0.0216
GGCTTCTA	-0.04
CGACACCG	0.371
GGGATCTA	0.0662
ATAAGGCC	0.359
AAAGCCCT	-0.125
GGGTGTAA	0.251
ACTACAGT	-0.24
GCTGGAAA	-0.0514
AACGCCCG	0.24
GAAACCCA	0.0284
ATATCCGC	0.402
CGCTGTTA	0.445
CTAAGTCC	0.245
GGGCGCCC	0.147
AGTTCCGC	0.361

Sequence	PBM E-score
AACACCAT	0.0943
CCATCGCG	0.195
CCGGGTCA	0.176
GCCGATAA	0.313
AACCCGTG	-0.0372
CCCATTAG	-0.361
ATAACACA	-0.107
AGCACCTA	-0.104
CCACCGGC	0.322
AATGTCCG	0.438
CTGGACTA	-0.143
CACCACAA	-0.0283
CATGTGGG	-0.114
GTCATTGA	-0.109
TTGGACAA	-0.195
AGCGGAGC	0.31
GACATCCA	-0.0118
CGGTCCCA	0.358
CCGCGGAC	0.362
AACAGCGA	0.235
CAGTTATG	0.143
CATTCCCG	0.203
ACCGCCCC	0.367
CAGGCATG	-0.111
CATACTGC	-0.045

Sequence	PBM E-score
GGCACTGA	0.00323
AGCGACTG	-0.328
ACGGAGCC	0.263
CCCTGTAA	-0.0001
ATACTCCG	0.371
AGGCGGGG	0.38
CTGCACTA	-0.0814
AGACCGCC	0.364
GTCCCTGA	-0.284
AGGTCCTG	-0.205
AAAACCCC	0.355
ATAGACCA	-0.188
CCCCCGAC	0.349
AACCGGTG	0.306
AACGGCGC	0.222
AGCACCAG	-0.177
AGCGGCCA	0.177
AGGTCCTA	0.0577
TCAATCCA	-0.0437
AGGGCTTA	0.12
GGAACAGA	-0.104
GTTCATCA	-0.136
TGCCTTAA	-0.192
AACGCCAT	-0.106
ACCAGTGA	-0.215

Sequence	PBM E-score
ACACCCGG	0.234
CAGGTGTA	-0.204
ACGCCGAT	0.35
CCGTCCGC	0.292
CACCGCTA	0.388
AGCTCCGC	0.406
CGGTCCTC	0.16
CGTGAGGC	-0.133
CGGATCTC	0.103
ATCTCCGC	0.406
AGCGGACG	0.284
CTCGGTGA	0.244
ATGCCGTC	0.352
GAACCATC	-0.135
AAGACCGG	0.418
CGCCGACG	0.395
AGACCGAA	0.236
AAGAACAT	-0.0596
GTCGGCAC	0.374
ATTGCCGG	0.408
GCCGGTGA	0.316
CGCGGACC	0.319
CATCATAG	-0.0501
CGTTCGGA	0.243
TGGCTTAA	-0.044

Sequence	PBM E-score
ACCCCGGT	0.356
GCCGACAC	0.239
GCCGACGA	0.308
ACCGTGGC	0.0612
ACGGTGTG	0.288
ACAGCACC	0.202
CCCATGAA	-0.0849
AAGGCCCA	-0.17
GGACCGCC	0.288
GAACCCGC	0.199
ACCCCGAC	0.444
CGTGCCGC	0.249
AGACCGTC	0.252
GGGTTATA	0.257
GCGGGCAA	0.171
ATCAACGA	0.0713
CGTATTAC	0.188
CCCCGGTA	0.298
AGACACCC	-0.231
AAAGGACT	-0.0879
CGGAGTCA	0.391
AAGACCGA	0.414
GGGCCTAC	0.066
TAATACTA	-0.0352
CAGCCCGC	0.141

Sequence	PBM E-score
AACCCCAT	0.156
CGCCCCGA	0.328
GCCCTTAA	0.191
ACGGGGAC	0.241
CTCCGAGC	0.102
GTCTCCGA	0.23
CGGTGTCC	0.369
CTGGTGTC	-0.178
AGGGAGCG	-0.0929
ATAAGACC	0.397
TGGACACA	-0.0717
GGCCGCCA	0.141
CACAAGCG	-0.0542
GGACGGTA	0.241
CCACCGAA	0.117
CTGGTTAA	-0.102
GGCCTCCC	-0.0321
AATCGGAC	0.362
GCCCCGAC	0.371
AGTGTTAC	-0.0686
AAGTCCAT	0.0307
ATGACCGC	0.381
GGTCGGAC	0.369
GGGGTTTA	0.329
CTGGCAAA	-0.24

Sequence	PBM E-score
CGTCATGA	-0.0111
AGCTGTGA	-0.266
CACCCCCC	-0.14
TCTTTCAA	-0.0737
AGCGGAAC	0.295
AACGTTGT	-0.107
CGGACACG	0.232
CACCGAGA	0.151
ACAGTGAA	-0.147
CCGCGCGC	0.281
GTAGTAAC	0.12
TACACCAA	-0.128
GTCGGCAA	0.276
GACGGTGC	0.392
GCCGATCC	0.207
GGCGGGGA	0.366
ACGGTCAA	0.126
ACCGCGGC	0.412
CGAGACTA	-0.0587
